In all, about 5,500 compounds went through this assay and about 2,000 (36%) were called active. Inconclusive results (about 18%) are left out. Rule as the data show it: active = normalized growth mostly below about 0.91 (no sharp cut-off); inconclusive = no clear call, values can overlap the other calls; inactive = mostly above about 0.92. The list shows a part of the results.
Experiment: chemical genetic growth profiling, strain panel (AID 1159580);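 also: tested at 20 µM; growth read once vehicle control cultures reached saturation at 30 °C; 1 = growth at the plate median or of vehicle wells; lower values mean less growth of the strain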
Settings: growth OD

Measured: normalized growth

CC1(C)S[C@@H]2[C@H](NC(=O)[C@H](N)c3ccccc3)C(=O)N2[C@H]1C(=O)O
inactive: S. cerevisiae deletion strains, locus YJR043C, strain POL32, active compounds read low 1 | S. cerevisiae deletion strains, locus YJR066W, strain TOR1, active compounds read low 0.981 | S. cerevisiae deletion strains, locus YKL009W, strain mrt4, active compounds read low 1.01 | S. cerevisiae deletion strains, locus YKL068W, active compounds read low 1 | S. cerevisiae deletion strains, locus YKL085W, strain MDH1 (second series), active compounds read low 1.01 | S. cerevisiae deletion strains, locus YKL085W, strain MDH1, active compounds read low 1.01 | S. cerevisiae deletion strains, locus YKL160W, strain elf1, active compounds read low 0.93 | S. cerevisiae deletion strains, locus YKL190W, strain CNB1, active compounds read low 1.01 | S. cerevisiae deletion strains, locus YKR001C, strain vps1, active compounds read low 0.991 | S. cerevisiae deletion strains, locus YKR026C, strain gcn3, active compounds read low 0.972 | S. cerevisiae deletion strains, locus YKR091W, strain srl3, active compounds read low 0.962 | S. cerevisiae deletion strains, locus YLL001W, strain dnm1, active compounds read low 1 | S. cerevisiae deletion strains, locus YLL026W, active compounds read low 0.966 | S. cerevisiae deletion strains, locus YLL041C, strain sdh2, active compounds read low 0.976 | S. cerevisiae deletion strains, locus YLR027C, strain aat2, active compounds read low 0.983 | S. cerevisiae deletion strains, locus YLR039C, strain RIC1, active compounds read low 0.993 | S. cerevisiae deletion strains, locus YLR058C, strain SHM2, active compounds read low 1.01 | S. cerevisiae deletion strains, locus YLR102C, strain apc9, active compounds read low 0.997 | S. cerevisiae deletion strains, locus YLR113W, strain HOG1, active compounds read low 1.04 | S. cerevisiae deletion strains, locus YLR221C, strain rsa3, active compounds read low 1.02 | S. cerevisiae deletion strains, locus YLR258W, strain gsy2, active compounds read low 0.981 | S. cerevisiae deletion strains, locus YLR262C, strain YPT6 (second series), active compounds read low 0.983 | S. cerevisiae deletion strains, locus YLR262C, strain YPT6, active compounds read low 1.08 | S. cerevisiae deletion strains, locus YLR268W, strain sec22, active compounds read low 1.01 | S. cerevisiae deletion strains, locus YLR320W, strain mms22, active compounds read low 1 | S. cerevisiae deletion strains, locus YLR330W, strain CHS5, active compounds read low 1.01 | S. cerevisiae deletion strains, locus YLR342W, strain FKS1 (second series), active compounds read low 1.01 | S. cerevisiae deletion strains, locus YLR342W, strain FKS1, active compounds read low 0.985 | S. cerevisiae deletion strains, locus YLR357W, strain rsc2, active compounds read low 0.928 | S. cerevisiae deletion strains, locus YLR370C, strain arc18, active compounds read low 0.951 | S. cerevisiae deletion strains, locus YLR371W, strain rom2, active compounds read low 1 | S. cerevisiae deletion strains, locus YLR384C, strain iki3, active compounds read low 0.97 | S. cerevisiae deletion strains, locus YLR418C, strain cdc73, active compounds read low 0.998 | S. cerevisiae deletion strains, locus YML016C, strain PPZ1, active compounds read low 1.01 | S. cerevisiae deletion strains, locus YML032C, strain rad52, active compounds read low 0.994 | S. cerevisiae deletion strains, locus YML120C, strain ndi1, active compounds read low 0.995 | S. cerevisiae deletion strains, locus YML124C, strain tub3, active compounds read low 1 | S. cerevisiae deletion strains, locus YMR058W, strain fet3, active compounds read low 0.968 | S. cerevisiae deletion strains, locus YMR078C, strain ctf18, active compounds read low 1.01 | S. cerevisiae deletion strains, locus YMR125W, strain sto1, active compounds read low 0.964 | S. cerevisiae deletion strains, locus YMR129W, active compounds read low 0.967 | S. cerevisiae deletion strains, locus YMR205C, strain PFK2, active compounds read low 0.993 | S. cerevisiae deletion strains, locus YMR223W, strain ubp8, active compounds read low 1.01 | S. cerevisiae deletion strains, locus YMR231W, strain pep5, active compounds read low 0.985 | S. cerevisiae deletion strains, locus YMR307W, strain GAS1, active compounds read low 0.926 | S. cerevisiae deletion strains, locus YNL067W, strain RPL9B, active compounds read low 1.02 | S. cerevisiae deletion strains, locus YNL071W, strain lat1, active compounds read low 0.977 | S. cerevisiae deletion strains, locus YNL128W, strain TEP1, active compounds read low 1.03 | S. cerevisiae deletion strains, locus YNL183C, strain NPR1, active compounds read low 0.975 | S. cerevisiae deletion strains, locus YNL209W, strain ssb2, active compounds read low 0.956 | S. cerevisiae deletion strains, locus YNL233W, strain BNI4, active compounds read low 1.01 | S. cerevisiae deletion strains, locus YNL248C, strain rpa49, active compounds read low 0.907 | S. cerevisiae deletion strains, locus YNL250W, strain rad50, active compounds read low 0.998 | S. cerevisiae deletion strains, locus YNL271C, strain bni1, active compounds read low 1.03 | S. cerevisiae deletion strains, locus YNL298W, strain CLA4, active compounds read low 1.01 | S. cerevisiae deletion strains, locus YNL307C, strain MCK1, active compounds read low 1 | S. cerevisiae deletion strains, locus YNL322C, strain KRE1 (second series), active compounds read low 0.97 | S. cerevisiae deletion strains, locus YNR049C, strain mso1, active compounds read low 0.946 | S. cerevisiae deletion strains, locus YNR052C, strain pop2, active compounds read low 1 | S. cerevisiae deletion strains, locus YOL006C, strain TOP1, active compounds read low 1.04 | S. cerevisiae deletion strains, locus YOL012C, strain htz1 0.815 | S. cerevisiae deletion strains, locus YOL147C, strain pex11, active compounds read low 1.01 | S. cerevisiae deletion strains, locus YOR001W, strain rrp6, active compounds read low 1 | S. cerevisiae deletion strains, locus YOR061W, strain CKA2, active compounds read low 1.02 | S. cerevisiae deletion strains, locus YOR069W, strain VPS5, active compounds read low 1.01 | S. cerevisiae deletion strains, locus YOR070C, strain gyp1, active compounds read low 0.981 | S. cerevisiae deletion strains, locus YOR080W, strain dia2, active compounds read low 0.959 | S. cerevisiae deletion strains, locus YOR083W, strain WHI5, active compounds read low 0.917 | S. cerevisiae deletion strains, locus YOR106W, strain vam3, active compounds read low 0.914 | S. cerevisiae deletion strains, locus YOR136W, strain idh2, active compounds read low 0.995 | S. cerevisiae deletion strains, locus YOR144C, strain elg1, active compounds read low 0.998 | S. cerevisiae deletion strains, locus YOR184W, strain ser1, active compounds read low 0.999 | S. cerevisiae deletion strains, locus YOR231W, strain MKK1, active compounds read low 1.02 | S. cerevisiae deletion strains, locus YOR265W, strain rbl2, active compounds read low 0.962 | S. cerevisiae deletion strains, locus YOR270C, strain vph1, active compounds read low 0.951 | S. cerevisiae deletion strains, locus YOR290C, strain snf2, active compounds read low 0.92 | S. cerevisiae deletion strains, locus YOR316C, strain cot1, active compounds read low 1 | S. cerevisiae deletion strains, locus YPL051W, strain arl3, active compounds read low 0.947 | S. cerevisiae deletion strains, locus YPL055C, strain LGE1, active compounds read low 1.02 | S. cerevisiae deletion strains, locus YPL078C, strain atp4, active compounds read low 0.953 | S. cerevisiae deletion strains, locus YPL106C, strain sse1, active compounds read low 0.976 | S. cerevisiae deletion strains, locus YPL240C, strain hsp82, active compounds read low 0.974 | S. cerevisiae deletion strains, locus YPL256C, strain CLN2, active compounds read low 1.05 | S. cerevisiae deletion strains, locus YPR119W, strain clb2, active compounds read low 1.01 | S. cerevisiae deletion strains, locus YPR141C, strain kar3, active compounds read low 1 | S. cerevisiae deletion strains, locus YPR163C, strain tif3, active compounds read low 0.999 | S. cerevisiae deletion strains, locus YPR167C, strain met16, active compounds read low 1.02 | S. cerevisiae deletion strains, strain wtn01, active compounds read low 1.01 | S. cerevisiae strains, strain wild type, active compounds read low 1.02
